# A selection: hits, their analogues and other compounds. The true share with any hit is near 9.3%.
# SMN2 splice up = qHTS Assay for Enhancers of SMN2 Splice Variant Expression; 210,000 tested, 2.8% active; Potency, µM (titrated, usually from 46.1 µM), for inactives: at the top dose activity change, positive = activation, usual class: activators; HEK293 SMN2-luciferase splicing reporter, luminescence, 30-36 h; note: % of control where 0% means no effect; nearly all actives have a fitted effect of over 55% in size
#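 qHTS luciferase splicing reporter: luminescence rises when SMN2 exon 7 is included in transfected HEK293 cells. Compound exposure lasted 30-36 h at 37C, with 4.5 mM final sodium butyrate as control, followed by a ONE-Glo read.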
# Rab9 promoter act = qHTS Assay for Rab9 Promoter Activators. Huh7 Rab9 promoter-luciferase reporter, luminescence, 24 h. Potency, µM (titrated, usually from 9.22 µM), inactives show at the highest dose activation, negative = inhibition, usual class: activators. 320,000 tested, 2.8% active. AID 485297, 2010; note: % of control where 0% means no effect; nearly all actives have a fitted effect of over 60% in size
#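 Huh7 cells stably carrying a Rab9 promoter-luciferase reporter, 1500 cells per well in OP-MEM I with 10% FBS, treated with compound 24 hours at 37C. Luciferase activity read by luminescence after 10 minutes with Amplite reagent.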
# ELG1 genotox = qHTS screen for small molecules that induce genotoxicity in human embryonic kidney (HEK293T) cells expressing luciferase-tagged ELG1; Potency, µM (highest dose often 46 µM), for inactives: at the highest dose activity change, positive = activation, most hits filed as activators; HEK293T ELG1-luciferase reporter, luminescence, 16 h; 330,000 tested, 1.3% active; AID 504466, 2011; note: % of control where 0% means no effect; nearly all actives have a fitted effect of over 60% in size
#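 16 hr compound incubation (37 °C, 5% CO2) of HEK293T cells carrying luciferase-tagged ELG1; luciferase then measured by ONE-Glo luminescence after 30 min at RT.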
# ELG1 repair inh = qHTS screen for small molecules that inhibit ELG1-dependent DNA repair in human embryonic kidney (HEK293T) cells expressing luciferase-tagged ELG1; Potency, µM (doses to about 46.1 µM), for the others: top-dose activity change, negative = inhibition, actives largely listed as inhibitors; HEK293T ELG1-luciferase reporter, luminescence, 16 h; DNA damage induced by 5-fluorouridine; 330,000 tested, 2.3% active; note: % is set by controls: 0 for no effect and ±100 for the full control effect; nearly all actives have a fitted effect of over 55% in size
#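 Reporter activity after DNA damage by 5-fluorouridine is monitored. Compound-treated cells incubate 16 hr at 37 °C, then ONE-Glo is added for 30 min before luminescence reading.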
# NPC1 prom act = qHTS Assay for NPC1 Promoter Activators; Huh7 NPC1 promoter luciferase reporter, 24 h; Potency, µM (titrated, usually from 9.22 µM), for inactives: at the top dose activation, usual class: activators; 320,000 tested, 2.4% active; note: % of control where 0% means no effect; nearly all actives have a fitted effect of over 60% in size
#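 In 1536-well qHTS, Huh7 cells harboring an NPC1 promoter–luciferase construct received compound for 24 h; activation was quantified by luminescence following luciferase reagent addition.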
# FLuc counter = qHTS profiling assay for firefly luciferase inhibitor/activator using purifed enzyme and Km concentrations of substrates (counterscreen for miR-21 project) | Luciferin 4-monooxygenase (Photinus pyralis), P08659 | purified FLuc, Km substrates, luminescence inhibition | 360,000 tested, 6.9% active | Potency, µM (doses to about 57.5 µM), for the others: at the top dose activity change, negative = inhibition, hits mostly inhibitors;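 note: plate controls were vehicle for no effect and reference inhibitor for full effect; nearly all actives have a fitted effect of over 55% in size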
# Target sequence (P08659 whole entry, looked up): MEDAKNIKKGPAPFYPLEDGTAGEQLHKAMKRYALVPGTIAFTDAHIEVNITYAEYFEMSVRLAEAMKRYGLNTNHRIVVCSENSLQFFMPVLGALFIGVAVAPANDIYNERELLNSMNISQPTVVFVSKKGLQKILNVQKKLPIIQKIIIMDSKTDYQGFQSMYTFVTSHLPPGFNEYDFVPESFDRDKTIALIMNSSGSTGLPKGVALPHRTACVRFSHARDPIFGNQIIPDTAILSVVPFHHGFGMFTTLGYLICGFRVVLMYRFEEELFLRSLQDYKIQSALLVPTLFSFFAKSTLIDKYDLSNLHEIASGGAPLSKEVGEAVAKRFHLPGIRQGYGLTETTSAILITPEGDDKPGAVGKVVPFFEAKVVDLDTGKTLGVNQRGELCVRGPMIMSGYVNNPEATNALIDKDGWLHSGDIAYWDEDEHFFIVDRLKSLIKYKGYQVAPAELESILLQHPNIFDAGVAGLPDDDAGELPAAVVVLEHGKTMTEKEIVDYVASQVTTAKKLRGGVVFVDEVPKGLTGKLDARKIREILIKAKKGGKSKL
#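 Biochemical qHTS of compounds, final roughly 60 µM downward over six points, against 10 nM purified firefly luciferase using Km concentrations of substrates (10 uM D-luciferin, 10 uM ATP) in Tris acetate pH 7.5 buffer; luminescence output.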
# The depositor's hits bear a star; u = inconclusive; x = no result shown; [ ] = another dose, or the depositor's remark. Calls come from the whole dose curve; as a rule, active = well fitted curve in the direction sought with a large enough effect; inconclusive = small, poorly fitted or top-dose-only effect, or another doubt; inactive = no such curve, though single readings can be large; an effect the other way counts as inactive or inconclusive. Potency is the fitted concentration of half-maximal effect.
SMILES,SMN2 splice up,Rab9 promoter act,ELG1 genotox,ELG1 repair inh,NPC1 prom act,FLuc counter
O=C(Nc1cccc(-c2cn3ccccc3n2)c1)c1cccs1,x,13%,u,-23%,21%,3.4µM*
NCCc1nnc(SCC(=O)Nc2cccc(Cl)c2)o1,x,3%,0%,17%,0%,3%
C/C(=N/NC(=O)c1ccco1)c1ccc(NC(=O)c2ccc(Br)o2)cc1,x,u,13%,u,u,u
CN(CC1COc2ccccc2O1)C(=O)c1ccc(N(C)C)cc1 (stereo unspecified),-12%,15%,4%,16%,18%,-13%
COc1ccc(CCC(=O)Nc2sccc2C#N)cc1,16µM*,2µM*,6.5µM*,u,4µM*,17µM*
COc1ccc2nc(NC(=O)CN3C(=O)NC4(CCCCC4)C3=O)sc2c1,x,22%,-3%,6%,2%,15µM*
COc1c(-c2ccc(O)cc2)oc2cc(O)cc(O)c2c1=O,x,0%,16%,u,-7%,-11%
CN(C)CCCNc1ncnc2scc(-c3ccccc3)c12,-1%,-4%,-5%,-2%,-7%,-3%
CCN(c1ccccc1)S(=O)(=O)c1ccc2ccccc2c1,x,-1%[1.84 µM],-6%,-2%,-5%,-3%
CCc1ccc(C(=O)COC(=O)c2cccs2)cc1,-11%,1.4µM*,4.5µM*,u,2.5µM*,0.19µM*
O=C(NC(=S)NC1CCSC1=O)c1ccc([N+](=O)[O-])cc1 (stereo unspecified),x,-2%,9%,13%,-4%,8%
Cc1ccc(-n2ncc3c(SCC(=O)NNC(=O)C(C)C)ncnc32)cc1,x,13%[1.84 µM],8%,u,24%,7.6µM*
CCOC(=O)C1CCCN(C(=O)c2cc(Nc3ccc(OC)cc3)nc3ccccc23)C1 (stereo unspecified),-5%,x,x,x,x,15µM*
CCOc1ccc(-c2nc(-c3cccnc3)no2)cc1OCC,-16%,1%,9%,5%,7%,u
O=C(/C=C/c1ccccc1Cl)OCC(=O)c1ccc[nH]1,x,2%,6%,u,11%,9.5µM*
CS(=O)(=O)Oc1ccc2c(c1)O/C(=C\C=C\c1ccccc1)C2=O,x,-1%,1%,3%,7%,7.6µM*
COc1cccc(/C=C2/C(=O)NN(c3ccc(Br)cc3)C2=O)c1O,x,-2%,2%,13%,-3%,1.9µM*
Cc1ccccc1CNC(=O)c1ccccc1NC(=O)c1nsc2ccccc12,x,x,x,x,x,-19%
CC(C)c1ccc(/C=C/C(=O)NC(=S)Nc2ccc(CN3CCOCC3)cc2)cc1,-37%,4%,-13%,u,-6%,1%
COc1cccc(/C=N/NC(=O)COc2cccc3cccnc23)c1O,-23%,-25%,3%,u,-8%,12µM*
CCC1CCCCN1C(=O)CCCOc1ccccc1 (stereo unspecified),-2%,u,13µM*,u,u,19µM*
O=C(Nc1nccs1)c1ccccn1,u,3.2µM*,u,u,u,u
COc1ccc(C(=O)N/C(=C\c2ccc(Cl)cc2)C(=O)NCC2CCCO2)cc1 (stereo unspecified),x,6%,2%,1%,-4%,7%
CN(CC(=O)Nc1ccc(Cl)c(C(F)(F)F)c1)C(=O)CCCNC(=O)c1ccc(Cl)cc1,x,5%,-2%,-3%,13%,19µM*
O=C(COC(=O)/C=C/c1ccccc1[N+](=O)[O-])Nc1ccc(OCc2ccccc2)cc1,13µM*,u,u,u,u,1%
SMILES,SMN2 splice up,Rab9 promoter act,ELG1 genotox,ELG1 repair inh,NPC1 prom act,FLuc counter
CCN(CC)C(=O)CSc1nnc2ccc3ccccc3n12,x,x,x,x,x,-11%
N/C(Cc1cccs1)=N\OC(=O)COc1ccc(Cl)cc1Cl,41%,23%,16µM*,u,28%,15µM*
Cc1cc(=O)nc2c3ccccc3n(C(C)C(=O)Nc3cc(F)ccc3F)n12 (stereo unspecified),x,-3%,-2%,1%,-3%,0%
O=C(/C=C/c1ccc2c(c1)OCO2)NCCSCc1ccc(Cl)cc1Cl,-26%,-2%,0%,1%,1%,u
COCCCN=Cc1c(-c2ccccc2)[nH]n(-c2nc3ccccc3s2)c1=O,x,1%,1%,-17%,-6%,15µM*
Cc1cc(NCc2ccccn2)nc2ccccc12,5%,6%,7%,u,10%,u
Cc1ccc2c(c1)cc1c(=O)[nH]ncn12,-5%,u,u,u,u,21µM*
CCOc1ccccc1N1CCN(C2=C(NS(=O)(=O)c3cccs3)C(=O)c3ccccc3C2=O)CC1,13%,4%,-24%,23µM*,-3%,-1%
Cn1c(SCc2ccccc2F)nc2cccnc21,13µM*,2.2µM*,u,u,1.4µM*,9.5µM*
Oc1cccc(C2c3[nH]c4ccccc4c3CCN2Cc2ccoc2)c1 (stereo unspecified),2%,-4%,-2%,-9%,-1%,6%
O=[N+]([O-])c1ccccc1/C=N\Nc1nccs1,x,1%,-1%,16%,-2%,0%
N/C(=N\O)c1ccc([N+](=O)[O-])s1,x,2%,2%,u,-4%,7%
Cc1ccc(NC(=O)c2cc(C)n(-c3ccccc3)c2C)cc1,-94%,u,0.23µM*,u,-2%,0.054µM*
